From PubChem BioAssay
Calls of active or inactive are those of the source.

Legend:
[1] = tested on: Plasmodium falciparum Sir2 (PF13_0152, Sir2A); test: pfSir2 binders on small-molecule microarrays, primary screen, biochemical, small-molecule microarray, 635 nm fluorescence (AID 1098); details: small-molecule microarray binding, fluorescence 635 nm; higher = more signal;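 also: score merges spot fluorescence intensity with its signal-to-noise ratio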
[2] = small-molecule microarray binders of probe aDKK1, primary screen, biochemical, biotinylated probe, 635/667 nm fluorescence (AID 1099); details: higher = more signal;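 also: score merges 667nm spot fluorescence with signal to noise across triplicate slides; reference of the scale not given here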
[3] = small-molecule microarray binders of probe aCHRDL2, primary screen, biochemical, biotinylated probe, 635/667 nm fluorescence (AID 1100); details: higher = more signal
[4] = splicing luciferase reporter signal modulators, primary screen, spliceosome inhibition project, cell-based, HEK293, splice +/- reporter (AID 1101); details: luminescence, 24 h, higher = more signal, called active from +8 up or from −8 down;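 also: HEK293 cells carrying a splicing-competent luciferase reporter gene; test concentration not given here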
[5] = molecular target: Fibroblast growth factor 10 (Homo sapiens) (UniProt O15520); test: FGF10 binders on small-molecule microarrays, primary screen, biochemical, small-molecule microarray, 635 nm fluorescence (AID 1102); details: FGF10 binding, fluorescence 635 nm, higher = more signal
Chain of Fibroblast growth factor 10 (Homo sapiens) (O15520 whole entry, looked up): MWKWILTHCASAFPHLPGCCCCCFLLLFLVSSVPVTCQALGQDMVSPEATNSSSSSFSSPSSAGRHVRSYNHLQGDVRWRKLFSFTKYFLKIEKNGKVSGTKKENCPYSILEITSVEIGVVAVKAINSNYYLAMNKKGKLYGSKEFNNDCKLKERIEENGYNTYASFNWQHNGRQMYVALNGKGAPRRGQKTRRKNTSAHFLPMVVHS

[6] = tested on: glycogen synthase kinase-3 (GSK3A per assay name; protocol says GSK3B); test: GSK3 binders on small-molecule microarrays, primary screen, biochemical, small-molecule microarray, 635 nm fluorescence, GSK3A (AID 1103); details: small-molecule microarray binding, fluorescence 635 nm; higher = more signal; also: the record names both GSK3A and GSK3B
[7] = molecular target: Epidermal growth factor receptor (Homo sapiens) (UniProt P00533); test: EGFR binders on small-molecule microarrays, primary screen, biochemical, small-molecule microarray, 635 nm fluorescence (AID 1104); details: EGFR binding, higher = more signal;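 also: score merges 667 nm emission intensity with spot signal to noise over triplicate slides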
Chain of Epidermal growth factor receptor (Homo sapiens) (P00533 whole entry, looked up): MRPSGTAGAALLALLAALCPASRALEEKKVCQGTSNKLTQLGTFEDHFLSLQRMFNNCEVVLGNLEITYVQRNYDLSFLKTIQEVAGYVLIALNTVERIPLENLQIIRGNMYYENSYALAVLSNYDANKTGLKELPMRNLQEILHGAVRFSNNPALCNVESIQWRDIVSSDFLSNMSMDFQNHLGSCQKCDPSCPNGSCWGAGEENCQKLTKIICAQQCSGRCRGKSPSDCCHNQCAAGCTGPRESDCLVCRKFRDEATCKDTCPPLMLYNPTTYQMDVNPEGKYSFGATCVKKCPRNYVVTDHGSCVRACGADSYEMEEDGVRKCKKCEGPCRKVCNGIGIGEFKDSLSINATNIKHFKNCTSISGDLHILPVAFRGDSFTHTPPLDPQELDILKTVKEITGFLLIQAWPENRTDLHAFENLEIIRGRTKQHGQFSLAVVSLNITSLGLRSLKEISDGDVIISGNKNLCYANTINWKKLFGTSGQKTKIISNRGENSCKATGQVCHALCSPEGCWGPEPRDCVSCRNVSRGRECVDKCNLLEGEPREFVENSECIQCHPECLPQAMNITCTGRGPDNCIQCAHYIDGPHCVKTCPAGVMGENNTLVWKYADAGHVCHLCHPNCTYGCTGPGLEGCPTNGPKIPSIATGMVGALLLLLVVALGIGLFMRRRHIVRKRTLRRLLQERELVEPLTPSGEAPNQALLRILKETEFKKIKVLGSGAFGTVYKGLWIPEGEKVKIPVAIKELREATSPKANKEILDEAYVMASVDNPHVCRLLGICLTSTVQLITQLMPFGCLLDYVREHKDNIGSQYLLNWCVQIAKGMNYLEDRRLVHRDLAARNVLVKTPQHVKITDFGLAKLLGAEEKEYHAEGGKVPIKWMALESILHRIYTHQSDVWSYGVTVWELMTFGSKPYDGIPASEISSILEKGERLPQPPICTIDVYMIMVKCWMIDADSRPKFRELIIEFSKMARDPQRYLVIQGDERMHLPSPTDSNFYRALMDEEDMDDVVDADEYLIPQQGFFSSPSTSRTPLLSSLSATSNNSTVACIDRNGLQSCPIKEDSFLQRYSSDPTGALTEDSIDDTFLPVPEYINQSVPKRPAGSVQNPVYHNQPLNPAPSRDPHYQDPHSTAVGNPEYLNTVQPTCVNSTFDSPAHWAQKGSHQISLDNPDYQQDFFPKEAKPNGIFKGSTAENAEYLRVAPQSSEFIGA

[8] = molecular target: Follistatin-related protein 3 (Homo sapiens) (UniProt O95633); test: FSTL3 binders on small-molecule microarrays, primary screen, biochemical, small-molecule microarray, 635 nm fluorescence (AID 1105); details: FSTL3 binding, higher = more signal;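 also: score merges emission near 667 nm and signal to noise per printed spot across three slides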
Chain of Follistatin-related protein 3 (Homo sapiens) (O95633 whole entry, looked up): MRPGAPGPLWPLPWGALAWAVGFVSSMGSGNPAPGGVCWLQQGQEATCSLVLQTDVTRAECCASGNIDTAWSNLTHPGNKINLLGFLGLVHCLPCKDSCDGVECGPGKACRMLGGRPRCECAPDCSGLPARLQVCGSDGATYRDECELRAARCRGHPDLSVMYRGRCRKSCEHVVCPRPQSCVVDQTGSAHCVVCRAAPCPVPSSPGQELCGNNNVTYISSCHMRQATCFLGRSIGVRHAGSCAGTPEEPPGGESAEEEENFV

[9] = molecular target: Dickkopf-related protein 1 (Homo sapiens) (UniProt O94907); test: DKK1 binders on small-molecule microarrays, primary screen, biochemical, small-molecule microarray, 635 nm fluorescence scan (AID 1106); details: DKK1 binding, higher = more signal;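 also: score merges emission near 667 nm with signal to noise over three replicate slides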
Chain of Dickkopf-related protein 1 (Homo sapiens) (O94907 whole entry, looked up): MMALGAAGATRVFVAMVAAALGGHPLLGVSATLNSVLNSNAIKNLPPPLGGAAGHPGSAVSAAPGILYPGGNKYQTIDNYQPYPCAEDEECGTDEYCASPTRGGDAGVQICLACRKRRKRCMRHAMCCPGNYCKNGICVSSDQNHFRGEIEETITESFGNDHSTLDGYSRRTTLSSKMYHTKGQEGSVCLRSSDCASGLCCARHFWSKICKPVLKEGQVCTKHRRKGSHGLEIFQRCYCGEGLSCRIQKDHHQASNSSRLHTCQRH

[10] = tested on: Inhibin beta A chain (activin A); test: INHBA (activin A) binders on microarrays, primary screen, biochemical, small-molecule microarray, 635 nm fluorescence scan (AID 1107); details: small-molecule microarray binding, higher = more signal;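 also: mouse activin A protein probed at 4.33 µg/mL on printed slides; score merges bound-protein fluorescence near 667 nm with spot signal-to-noise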

Row | SMILES | composite z-score [1] | composite z-score [2] | composite z-score [3] | z-score [4] | composite z-score [5] | composite z-score [6] | composite z-score [7] | composite z-score [8] | composite z-score [9] | composite z-score [10]
1 | COc1cc2c(cc1OC)CN(C(=O)[C@@H]1[C@H]3C(=O)O[C@H](c4ccccc4)[C@H](c4ccccc4)N3[C@H](c3ccccc3OCCO)[C@@]13C(=O)Nc1ccc(C#CC4(O)CCCCCC4)cc13)CC2 | 1.1 | 0.159 | 0.0184 | 0.582 (inactive) | 0.366 | 1.13 | 0.368 | 0.511 | 0.383 | 0.275
2 | COCCOC(=O)N1C(=O)[C@@]2(c3cc(C#CC4(O)CCCCCC4)ccc31)[C@H](C(=O)N1CCCCCCC1)[C@H]1C(=O)O[C@H](c3ccccc3)[C@H](c3ccccc3)N1[C@@H]2c1ccc(OCCO)cc1 | 1.65 | 2.65 | 1.45 | 0.225 (inactive) | 1.5 | 1.35 | 1.46 | 1.62 | 1.72 | 1.68
3 | CC(C)(C)N1CC=CC23O[C@@H]4C=CCOC(=O)[C@@H]4[C@H]2C(=O)N(CCCO)[C@@H]3C1=O (stereo not given in full) | 1.43 | -0.451 | 0.726 | -1.28 (inactive) | -1.3 | -1.13 | -1.66 | -1.69 | -1.26 | 0.301
4 | O=C(NC1CC1)[C@@H]1c2ccccc2C(=O)N(Cc2ccccc2)[C@H]1c1ccc(CO)cc1 | 1.73 | -0.474 | 0.211 | 0.135 (inactive) | 0.209 | 0.714 | -0.375 | -0.298 | -0.551 | 0.443
5 | COc1ccc([Si](C)(C)[C@H]2[C@H](CCn3cc([C@H](O)c4ccccc4)nn3)O[C@@]3(C(=O)N(Cc4ccc(N5CCC5=O)cc4)c4ccccc43)[C@@H]2C)cc1 | 0.995 | -0.185 | -0.403 | 0.0121 (inactive) | 0.865 | 0.365 | 0.631 | 0.855 | 0.527 | 0.862
6 | C=CCN1C(=O)[C@@]2(O[C@@H](CCn3cc([C@H](O)c4ccccc4)nn3)[C@H]([Si](C)(C)c3ccc(OC)cc3)[C@H]2C)c2ccccc21 | 1.52 | -0.0203 | 0.0047 | -0.56 (inactive) | 0.756 | 0.658 | 0.32 | 1.19 | 0.694 | 0.0239
7 | CN(C)C(=O)[C@@]1(Cc2ccccc2N=[N+]=[N-])COC(c2ccc(OCCCO)cc2)=N1 | 1.54 | 0.764 | 0.795 | -0.545 (inactive) | 0.629 | 1.05 | 0.0428 | 0.396 | -0.239 | 0.0217
8 | C=CCC(OC(C)=O)[C@@H]1[C@@H](N(Cc2cc3ccccc3o2)C(=O)Cc2ccc(F)cc2)c2cc(OCCCO)ccc2N1C(=O)c1ccc2ccccc2n1 (stereo not given in full) | -0.278 | -0.106 | 0.394 | -0.509 (inactive) | -0.0436 | -0.497 | 0.112 | -0.255 | 0.0645 | 1.2
